The results in this text go back to PubChem BioAssay (NCATS).

Values joined by “and” are separate entries in the source; they are usually repeats but may differ in a detail not shown here. Identical values can stand only once. Results filed as inconclusive are left out. Active and inactive are the calls of the source. Calls come from the whole dose curve; as a rule, active = well fitted inhibition curve with a large enough effect in the signal ratio, with a control signal flat (not every such curve was filed as active); inconclusive = small, poorly fitted or top-dose-only effect, or effect the other way, or a change in a side signal; inactive = no such curve, though single readings can be large or run the other way; the % refers to the signal ratio.
% is set by controls: 0 for no effect and ±100 for the full control effect.

For the assay, the target named is Retinoic acid receptor RXR-alpha (Homo sapiens) (UniProt P19793). The assay is described as follows: qHTS assay for small molecule antagonists of retinoid X receptor alpha signaling (AID 588546). The following applies: HEK293T RXRa-UAS-bla, beta-lactamase ratio, antagonist mode. The source says: NIH Chemical Genomics Center [NCGC] U.S. Environmental Protection Agency [EPA] National Institutes of Environmental Health Sciences [NIEHS] National Toxicology Program [NTP] NCGC Assay Overview The Retinoid X receptor (RXR), a nuclear hormone receptor is expressed in liver, spleen, placenta, epidermis, central nervous system. These receptors are able to form homo and heterodimers with other nuclear receptors and due to this heterodimerizing ability, RXR functions as master regulators producing diverse physiological effects. Three subtypes of RXR exist; alpha, beta and gamma. Retinoid X receptor alpha (RXR-alpha) has potential roles in metabolic signaling pathways, skin alopecia, dermal cysts, cardiac development, insulin sensitization etc. Therefore screening environmental chemicals on RXR-alpha signaling can be used for the studies focused on such therapeutic applications.
Sequence of Retinoic acid receptor RXR-alpha (Homo sapiens) (P19793 whole entry, looked up): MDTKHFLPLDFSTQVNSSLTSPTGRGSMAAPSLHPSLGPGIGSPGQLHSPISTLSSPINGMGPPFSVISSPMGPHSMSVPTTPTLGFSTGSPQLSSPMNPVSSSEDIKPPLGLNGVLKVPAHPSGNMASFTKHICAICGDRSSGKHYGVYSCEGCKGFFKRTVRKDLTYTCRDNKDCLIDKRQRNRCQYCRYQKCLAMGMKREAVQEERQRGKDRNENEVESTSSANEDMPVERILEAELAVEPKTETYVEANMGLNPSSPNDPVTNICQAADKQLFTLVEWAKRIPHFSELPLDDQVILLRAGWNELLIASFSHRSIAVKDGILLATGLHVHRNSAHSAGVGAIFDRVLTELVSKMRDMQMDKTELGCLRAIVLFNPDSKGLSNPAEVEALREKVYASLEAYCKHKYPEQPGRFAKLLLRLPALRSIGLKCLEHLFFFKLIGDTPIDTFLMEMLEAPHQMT
NCGC Assay Protocol Summary Using a beta-lactamase reporter-gene under control of Retinoid X receptor--alpha (RXR-alpha) response element, a cell-based assay [GeneBLAzer (RXR-alpha -UAS-bla assay developed by Invitrogen] was used to measure RXR-alpha ligands signaling. GeneBLAzer RXR-alpha -UAS-bla HEK293T cells were used with assay medium containing 2% charcoal-stripped FBS. The assay was performed in clear bottom black Greiner 1536-well plates. Library compounds were measured for their ability to inhibit the reporter gene activity. Compounds were screened in a titration series in 1536-well format. The fluorescence intensity (405 nm excitation, 460/530 nm emission) was measured using an EnVision plate reader. Data was normalized relative to 9-cis-retinoic acid control (500 nM, 100%), and DMSO only wells (basal, 0%). Concentration-response titration points for each compound were fitted to the Hill equation yielding concentrations of half-maximal inhibition (IC50) and maximal response (efficacy) values. qHTS protocol for RXR-alpha beta-lactamase assay in antagonist mode [Step] [Parameter] [Value] [Description] 1. Reagent; 5 uL; 2500 cells/well 2. Incubation; 37 C for 4 hrs 3. Compounds; 23 nL; 0.59 nM to 92 uM 4. Controls (DMSO); 23 nL 5. Agonist (Stimulator); 1uL; 9-cis-retinoic acid at 500 nM and 100 nM final concentrations 6. Incubation; 37 C for 18 hrs 7. Detection reagent; 1 uL of CCF4-dye 8. Incubation; RT for 2 hrs 9. Detection; Fluorescence; Envision plate reader
`ClC(Cl)=C(Cl)C(Cl)=C(Cl)Cl`: the max response was -0.928% (inactive) and 1.51% (inactive).
With `C=CC(=O)OCC`, the max response is 4.16% (inactive).
`COc1ccc(N)cc1`: the max response was -1.34% (inactive) and 19.9% (inactive).
In the case of `CNC(=O)CSP(=S)(OC)OC`, the max response is -6.5% (inactive).
For `Nc1ccccc1Cl`, the max response was 23.6% (inactive).
Next, `C1CCC2CCCCC2C1` (stereo not given): -5.58% (inactive); `O=NN(CCO)CCO`: 16.4% (inactive); `OCC1CO1` (stereo not given): 13.7% (inactive) and -0.419% (inactive).
Take `CC(C)(c1ccccc1)c1ccc(O)cc1`: the max response is -3.65% (inactive).
On to `CC(C)(C)C(=O)C(Oc1ccc(Cl)cc1)n1cncn1` (stereo not given), for which the max response is 0.375% (inactive) and -49.7% (inactive).
In the case of `O=[N+]([O-])c1cccc2ccccc12`, the max response is 5.1% (inactive) and -1.16% (inactive).
For `C=CC(C)=O`, the max response is 8.07% (inactive).
Turning to `N#CCCCl`, the max response was 15.2% (inactive) and 9.43% (inactive).
Next, `C=CCOC(C)=O`: 2.59% (inactive).
Next, `CCc1cccc(C)c1N(C(=O)CCl)C(C)COC` (stereo not given): -18.8% (inactive); `C[N+](C)(C)Cc1ccccc1`: 9.55% (inactive) and -19% (inactive).
Consider `C=CCc1ccc(OC)cc1`, for which the max response is 6.28% (inactive).
For `Clc1cccc(C(Cl)(Cl)Cl)n1`, the max response was 0.436% (inactive) and 2.35% (inactive).
For `CCCC(=O)Cl`, the max response is 15.7% (inactive).
As to `Nc1c(Cl)c(Cl)nc(C(=O)O)c1Cl`, the max response was -3.97% (inactive) and -1.67% (inactive) and -10.4% (inactive).
With `CCNc1nc(Cl)nc(NC(C)C)n1`, the max response was -16% (inactive) and 6.8% (inactive).
Take `CCc1cccc(CC)c1N(COC)C(=O)CCl`: the max response was -7.04% (inactive).
Next, `Cc1cccc(C#N)c1`: 20.5% (inactive); `CC(C)OC(=O)Nc1cccc(Cl)c1`: 4.34% (inactive); `COc1nc(NC(C)C)nc(NC(C)C)n1`: -8.1% (inactive).
Next, `CCCCOCCOP(=O)(OCCOCCCC)OCCOCCCC`: -9.74% (inactive) and -1.56% (inactive); `O=C(Cl)/C=C/C(=O)Cl`: -3.28% (inactive); `CC(=O)[O-].CC(=O)[O-].O.O.O.[Pb+2]`: 27.2% (inactive) and 0.247% (inactive).
As to `ClC(Cl)(Cl)c1ccccc1`, the max response was 9.82% (inactive) and 8.91% (inactive).
`CCCCOC(=O)c1ccccc1C(=O)OCCCC`: the max response is -10.9% (inactive).
Next, `ClCBr`: -1.21% (inactive).
The same measure for `CC(O)CCl` (stereo not given): -5.06% (inactive) and 5.36% (inactive); for `Cc1cccc([N+](=O)[O-])c1`: 4.38% (inactive) and -23.2% (inactive); for `CC(C)(C)OO`: 34% (inactive) and 10.1% (inactive).
On to `C=CC(=C)C`, for which the max response is -0.537% (inactive).
Regarding `OCC(Br)CBr` (stereo not given), the max response is 1.29% (inactive).
Next, `CC(COc1ccc(Oc2ccccc2)cc1)Oc1ccccn1` (stereo not given): -8.09% (inactive) and -10.1% (inactive).
Take `ClC(Cl)=C(c1ccc(Cl)cc1)c1ccc(Cl)cc1`: the max response was -7.07% (inactive) and 0.666% (inactive).
Next, `BrCCBr`: 9.69% (inactive) and -0.139% (inactive); `O=C(Cl)C(Cl)(Cl)Cl`: 2.98% (inactive).
